Data on five compounds can be found in publication PMC11062922 (Nature Chemical Biology, 2023).

Where two headings read alike, the source gives them in different places.

What all share (design): species or system human, MV4-11 + K-562 + COLO205 + SK-N-BE2 + OVCAR-8
In one assay the test system is CSNK1D. Conditions: read-out: apparent Kd, n = 1.
The next assay has as its system CSNK1E. Conditions: read-out: apparent Kd, n = 1.
The next assay has as its system FN3KRP. Conditions: read-out: apparent Kd; compound concentrations: 100 nM and 1000 nM (sheet 'Samples'), CATDS: 4.0325276132441398E-2; n = 1.
Another assay has as its system FN3K. As to conditions: read-out: apparent Kd; compound concentrations: 100 nM and 1000 nM (sheet 'Samples'), CATDS: 3.5729467318233003E-2; n = 1.
For another assay, the system named is MAPK14. Conditions: read-out: apparent Kd, n = 1.
A further assay has as its system MAPK1. Conditions: read-out: apparent Kd; compound concentrations: 100 nM and 1000 nM (sheet 'Samples'), CATDS: 3.8538636035205603E-2; n = 1.
The subject of the next assay is MAPK8. Conditions: read-out: apparent Kd, compound concentrations: 100 nM and 1000 nM (sheet 'Samples'), n = 1.
The test system of the next assay is MAPK9. As to conditions: read-out: apparent Kd, compound concentrations: 100 nM and 1000 nM (sheet 'Samples'), n = 1.
The next assay has as its system MAPKAPK2. As to conditions: read-out: apparent Kd, n = 1.
A further assay deals with NUAK2. Conditions: read-out: apparent Kd; compound concentrations: 100 nM and 1000 nM (sheet 'Samples'), CATDS: 3.7503176439752997E-2; n = 1.
The test system of a further assay is PAK6. As to conditions: read-out: apparent Kd, compound concentrations: 100 nM and 1000 nM (sheet 'Samples'), n = 1.
The next assay relates to PDXK. As to conditions: read-out: apparent Kd; compound concentrations: 100 nM and 1000 nM (sheet 'Samples'), CATDS: 4.2866477052702801E-2; n = 1.
A further assay has as its system PRKD1. As to conditions: read-out: apparent Kd; compound concentrations: 100 nM and 1000 nM (sheet 'Samples'), CATDS: 5.7643815107824597E-2; n = 1.
Another assay concerns PRKD2. As to conditions: read-out: apparent Kd; compound concentrations: 100 nM and 1000 nM (sheet 'Samples'), CATDS: 6.6871929523774506E-2; n = 1.
A further assay relates to PRKD3. Conditions: read-out: apparent Kd; compound concentrations: 100 nM and 1000 nM (sheet 'Samples'), CATDS: 6.6409082952543802E-2; n = 1.
For the next assay, the system named is RIPK2. As to conditions: read-out: apparent Kd; compound concentrations: 100 nM and 1000 nM (sheet 'Samples'), CATDS: 4.9490640044255602E-2; n = 1.
For the next assay, the system named is CSNK1A1. Conditions: read-out: apparent Kd; compound concentrations: 100 nM and 1000 nM (sheet 'Samples'), CATDS: 0.102503652768427; n = 1.
The next assay relates to T1, DJA1.
T1 construct: gene DNAJA1
Conditions: read-out: apparent Kd; compound concentrations: 100 nM and 1000 nM (sheet 'Samples'), CATDS: 7.1447025322651805E-2; n = 1.

The subject of another assay is MAPK10. As to conditions: read-out: apparent Kd; compound concentrations: 100 nM and 1000 nM (sheet 'Samples'), CATDS: 7.1245555578464306E-2; n = 1.
The subject of another assay is MAPK11. Conditions: read-out: apparent Kd; compound concentrations: 100 nM and 1000 nM (sheet 'Samples'), CATDS: 7.9204394656965396E-2; n = 1.
In another assay the test system is NQO2. As to conditions: read-out: apparent Kd; compound concentrations: 100 nM and 1000 nM (sheet 'Samples'), CATDS: 7.6337001924779102E-2; n = 1.
The test system of a further assay is CLK1. As to conditions: read-out: apparent Kd; compound concentrations: 100 nM and 1000 nM (sheet 'Samples'), CATDS: 0.13184639507044499; n = 1.
For the next assay, the system named is CLK4. Conditions: read-out: apparent Kd; compound concentrations: 100 nM and 1000 nM (sheet 'Samples'), CATDS: 0.153440234991533; n = 1.
A further assay deals with GAK. As to conditions: read-out: apparent Kd; compound concentrations: 100 nM and 1000 nM (sheet 'Samples'), CATDS: 0.13551111713290001; n = 1.
In a further assay the test system is TTK. Conditions: read-out: apparent Kd; compound concentrations: 100 nM and 1000 nM (sheet 'Samples'), CATDS: 0.53372982121950996; n = 1.
The test system of another assay is COX5A. Conditions: read-out: apparent Kd; compound concentrations: 100 nM and 1000 nM (sheet 'Samples'), CATDS: 4.1546789230528999E-2; n = 1.
The next assay relates to GSK3A. As to conditions: read-out: apparent Kd; compound concentrations: 100 nM and 1000 nM (sheet 'Samples'), CATDS: 6.2645628894546598E-2; n = 1.
For a further assay, the system named is GSK3B. Conditions: read-out: apparent Kd; compound concentrations: 100 nM and 1000 nM (sheet 'Samples'), CATDS: 5.5933303342936301E-2; n = 1.
In the next assay the test system is GTPBP4. Conditions: read-out: apparent Kd; compound concentrations: 100 nM and 1000 nM (sheet 'Samples'), CATDS: 4.05365212601312E-2; n = 1.
A further assay has as its system LATS1. Conditions: read-out: apparent Kd; compound concentrations: 100 nM and 1000 nM (sheet 'Samples'), CATDS: 6.4509671540351102E-2; n = 1.
The subject of a further assay is PAK4. Conditions: read-out: apparent Kd; compound concentrations: 100 nM and 1000 nM (sheet 'Samples'), CATDS: 5.9667413912450298E-2; n = 1.
The test system of the next assay is PKN1. As to conditions: read-out: apparent Kd; compound concentrations: 100 nM and 1000 nM (sheet 'Samples'), CATDS: 5.7657473805166601E-2; n = 1.
In a further assay the test system is PKN2. As to conditions: read-out: apparent Kd; compound concentrations: 100 nM and 1000 nM (sheet 'Samples'), CATDS: 4.3276435854429397E-2; n = 1.
The subject of a further assay is PRKACA. As to conditions: read-out: apparent Kd; compound concentrations: 100 nM and 1000 nM (sheet 'Samples'), CATDS: 0.169432353175829; n = 1.
In a further assay the test system is PRKACB. Conditions: read-out: apparent Kd; compound concentrations: 100 nM and 1000 nM (sheet 'Samples'), CATDS: 0.14426679409785001; n = 1.
Another assay deals with PRKCD. As to conditions: read-out: apparent Kd; compound concentrations: 100 nM and 1000 nM (sheet 'Samples'), CATDS: 4.3301317069520798E-2; n = 1.
The test system of the next assay is PRKCQ. Conditions: read-out: apparent Kd; compound concentrations: 100 nM and 1000 nM (sheet 'Samples'), CATDS: 0.16159232019623801; n = 1.
Another assay concerns PRKG1. As to conditions: read-out: apparent Kd; compound concentrations: 100 nM and 1000 nM (sheet 'Samples'), CATDS: 5.6874913121809097E-2; n = 1.
A further assay deals with PRKX. Conditions: read-out: apparent Kd; compound concentrations: 100 nM and 1000 nM (sheet 'Samples'), CATDS: 0.106921293671462; n = 1.
For a further assay, the system named is ROCK2. Conditions: read-out: apparent Kd; compound concentrations: 100 nM and 1000 nM (sheet 'Samples'), CATDS: 4.7086778656787398E-2; n = 1.
Setting [1] is: compound concentrations:100 nM and 1000 nM (sheet 'Samples').

`CC(CO)Nc1cc(-c2[nH]c3cccnc3c2-c2ccc(F)cc2)ccn1.Cl` (stereo not drawn) [RO3202312-001]: the potency estimated from few doses with CSNK1D (compound concentrations: 100 nM and 1000 nM (sheet 'Samples'), CATDS: 9.2931032054770199E-2) was 48.2 nM; with CSNK1E (compound concentrations: 100 nM and 1000 nM (sheet 'Samples'), CATDS: 6.9907661952316402E-2), 115 nM; in the assay with FN3KRP it was 967 nM; in the assay on FN3K, 1990 nM; with MAPK14 (compound concentrations: 100 nM and 1000 nM (sheet 'Samples'), CATDS: 0.154329578320028), 12.1 nM; in the assay with MAPK1, 1240 nM. Moreover, the potency estimated from few doses in the assay with MAPK8 (CATDS: 4.79247089655142E-2) is 440 nM; in the assay on MAPK9 (CATDS: 0.13086781986766799), 18.6 nM; with MAPKAPK2 (compound concentrations: 100 nM and 1000 nM (sheet 'Samples'), CATDS: 0.22131403995385401), 4.81 nM; with NUAK2 it was 1450 nM; with PAK6 (CATDS: 3.6851014087153897E-2), 1620 nM; in the assay with PDXK, 716 nM. The potency estimated from few doses with PRKD1 was 219 nM; in the assay with PRKD2, 132 nM; in the assay with PRKD3, 135 nM; with RIPK2, 386 nM.
In the case of `NC(=O)Cc1ccccc1Oc1nccc(-c2c(-c3ccc(F)cc3)ncn2C2CCNCC2)n1` [SB-264865], the potency estimated from few doses is 1300 nM in the assay with CSNK1D (setting [1]), 2030 nM in the assay with CSNK1E (setting [1]), 418 nM in the assay on MAPK14 (setting [1]) and 503 nM in the assay on MAPKAPK2 (setting [1]).
Take `CCOc1nccc(-c2c(-c3ccc(F)cc3)ncn2C2CCNCC2)n1` [SB-249175]: the potency estimated from few doses in the assay with CSNK1A1 was 294 nM; with CSNK1D (compound concentrations: 100 nM and 1000 nM (sheet 'Samples'), CATDS: 0.31219473795395603) it was 16.6 nM; in the assay with CSNK1E (compound concentrations: 100 nM and 1000 nM (sheet 'Samples'), CATDS: 0.18119769412776501), 46.9 nM; in the assay on DJA1, 1630 nM; with MAPK10, 1660 nM; with MAPK11 it was 935 nM. For the same compound, the potency estimated from few doses in the assay with MAPK14 (compound concentrations: 100 nM and 1000 nM (sheet 'Samples'), CATDS: 0.21634918417803001) is 31.9 nM; in the assay on MAPKAPK2 (compound concentrations: 100 nM and 1000 nM (sheet 'Samples'), CATDS: 0.24140517483875701), 25.8 nM; with NQO2 it was 1130 nM.
With `CNc1nc(Nc2ccc(C(=O)N3CCOCC3)cc2OC)nc2[nH]cc(Cl)c12` [JH-II-127], the potency estimated from few doses in the assay with CLK1 is 1090 nM; in the assay on CLK4, 722 nM; in the assay on GAK, 1000 nM; in the assay with MAPK8 (CATDS: 0.168882234188796), 575 nM; with MAPK9 (CATDS: 0.14872410543912701), 781 nM; in the assay on TTK, 76.1 nM.
`CCn1c(-c2nonc2N)nc2c(C#CC(C)(C)O)nc(OC[C@H](N)c3ccccc3)cc21` [GSK943949A]: the potency estimated from few doses in the assay on COX5A is 1670 nM; with GSK3A, 424 nM; with GSK3B, 576 nM; in the assay on GTPBP4, 1880 nM; in the assay on LATS1, 394 nM; with PAK4 it was 482 nM. Also, the potency estimated from few doses in the assay on PAK6 (CATDS: 9.5972545463879802E-2) was 167 nM; with PKN1, 529 nM; in the assay with PKN2 it was 1390 nM; in the assay on PRKACA, 64.8 nM; in the assay on PRKACB, 82.7 nM; in the assay with PRKCD, 1390 nM. In addition, the potency estimated from few doses in the assay on PRKCQ is 69.5 nM; in the assay on PRKG1, 549 nM; with PRKX it was 137 nM; in the assay with ROCK2, 999 nM.
